According to the supplement of paper PMC10849652:
Targets with a hit are over-represented here; the source holds about 7,900 in all. About 0.6% of all pairs of compound and target were hits.

Key:
Assay in all cases: log2 fold change, soluble protein after heating vs DMSO (PISA); higher = thermal stabilisation; K562 cells, 10 uM, 30 min; active = over 0.2 and 3.5 SD of the protein, either way, in both replicates (recomputed)
[1] = compound: CC1=C(C=C(C=C1)NC(=O)C2=CC(=CC=C2)C(C)(C)C#N)NC3=CC4=C(C=C3)N=CN(C4=O)C
In short: (§1)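 For each measurement, 10 μM compound was applied for 30 min to K562 cells at 2×10^6 cells/mL. Aliquots were heated for 3 min across 48°C-58°C, pooled, and extracted in PBS with 0.5% NP-40 at 4°C; the supernatant after 21,000xg for 90 min was soluble protein. This was quantified by TMTpro 16plex LC-MS/MS with channel sums equalised, and thermal stability was reported relative to control samples from duplicates, on a log2 fold-change scale.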

[2] = compound: CC1=C(C=C(C=C1)NC(=O)C2=CC(=CC=C2)N(C)C)NC(=O)C3=CC=C(C=C3)O
In short: as §1

[3] = compound: CC1=CC=C(C=C1)SC2=C3C=C(SC3=CN=C2)C(=O)N
In short: as §1

[4] = compound: CC1=NC(=CC=C1)C2=C(N=C(N2)C(C)(C)C)C3=CC4=NC=CN=C4C=C3
In short: as §1

[5] = compound: CCCCN(Cc1ccc(C(=O)NO)cc1)C(=O)Nc1ccccc1 [Nexturastat A]
In short: as §1

[6] = compound: CCCS(=O)(=O)Nc1ccc(F)c(C(=O)c2c[nH]c3ncc(-c4ccc(Cl)cc4)cc23)c1F [vemurafenib]
In short: as §1

[7] = compound: CCCS(=O)(=O)Nc1ccc(F)c(C(=O)c2c[nH]c3ncc(Cl)cc23)c1F
In short: as §1

[8] = compound: CCCc1cc(C)[nH]c(=O)c1CNC(=O)c1cc(-c2ccnc(N3CCN(C)CC3)c2)cc2c1cnn2C(C)C
In short: as §1

[9] = compound: CCN(CC)Cc1ccc2cc(COC(=O)Nc3ccc(C(=O)NO)cc3)ccc2c1 [givinostat]
In short: as §1

[10] = compound: CCN(CCCOc1ccc2c(Nc3cc(CC(=O)Nc4cccc(F)c4)[nH]n3)ncnc2c1)CCOP(=O)(O)O [barasertib]
In short: as §1

[11] = compound: CC[C@@H]1C(=O)N(C)c2cnc(Nc3ccc(C(=O)NC4CCN(C)CC4)cc3OC)nc2N1C1CCCC1
In short: as §1

[12] = compound: CC[C@@H]1C(=O)N(C)c2cnc(Nc3ccc(C(=O)N[C@H]4CC[C@H](N5CCN(CC6CC6)CC5)CC4)cc3OC)nc2N1C(C)C [volasertib]
In short: as §1

[13] = compound: CC[C@H](C)N1C=C(C2=C(C=C(C=C21)C3=CN=C(C=C3)N4CCNCC4)C(=O)NCC5=C(C=C(NC5=O)C)C)C
In short: as §1

[14] = compound: CC[C@H](C)[C@@H](C(=O)N[C@@H]([C@@H](C)O)C(=O)N[C@@H](CC(C)C)C(=O)[C@]1(CO1)C)NC(=O)[C@H]([C@@H](C)CC)N(C)C(=O)C [epoxomicin]
In short: as §1

[15] = compound: CCn1c(C(=O)N(C2CC2)C2CC2)cc2c3c(ncn3C)c(Nc3cc(C)n(C)n3)nc21
In short: as §1

[16] = compound: CCn1cc(-c2ccnc3[nH]c(-c4cccc(CN(C)C)c4)cc23)c(-c2ccc(NC(=O)N(C)C)cc2)n1
In short: as §1

[17] = compound: CN(C)CC(=O)Nc1ccc2[nH]c(=O)c3ccccc3c2c1
In short: as §1

[18] = compound: CN(CCOC1=CC=C(C=C1)C[C@H]2C(=O)NC(=O)S2)C3=CC=CC=N3 (racemic) [rosiglitazone]
In short: as §1

[19] = compound: CN1C2=C(C3=C1C(=O)N(N=C3)CC4=CC(=CC=C4)N)SC(=C2)S(=O)C
In short: as §1

[20] = compound: CN1CCC(CNc2ccc3ncc(-c4cccc(OC(F)(F)F)c4)n3n2)CC1
In short: as §1

Measured: log2 fold change

RBM26 isoform 2 (UniProt Q5T8P6)
Chain of UniProt Q5T8P6 (Q5T8P6 whole entry, looked up): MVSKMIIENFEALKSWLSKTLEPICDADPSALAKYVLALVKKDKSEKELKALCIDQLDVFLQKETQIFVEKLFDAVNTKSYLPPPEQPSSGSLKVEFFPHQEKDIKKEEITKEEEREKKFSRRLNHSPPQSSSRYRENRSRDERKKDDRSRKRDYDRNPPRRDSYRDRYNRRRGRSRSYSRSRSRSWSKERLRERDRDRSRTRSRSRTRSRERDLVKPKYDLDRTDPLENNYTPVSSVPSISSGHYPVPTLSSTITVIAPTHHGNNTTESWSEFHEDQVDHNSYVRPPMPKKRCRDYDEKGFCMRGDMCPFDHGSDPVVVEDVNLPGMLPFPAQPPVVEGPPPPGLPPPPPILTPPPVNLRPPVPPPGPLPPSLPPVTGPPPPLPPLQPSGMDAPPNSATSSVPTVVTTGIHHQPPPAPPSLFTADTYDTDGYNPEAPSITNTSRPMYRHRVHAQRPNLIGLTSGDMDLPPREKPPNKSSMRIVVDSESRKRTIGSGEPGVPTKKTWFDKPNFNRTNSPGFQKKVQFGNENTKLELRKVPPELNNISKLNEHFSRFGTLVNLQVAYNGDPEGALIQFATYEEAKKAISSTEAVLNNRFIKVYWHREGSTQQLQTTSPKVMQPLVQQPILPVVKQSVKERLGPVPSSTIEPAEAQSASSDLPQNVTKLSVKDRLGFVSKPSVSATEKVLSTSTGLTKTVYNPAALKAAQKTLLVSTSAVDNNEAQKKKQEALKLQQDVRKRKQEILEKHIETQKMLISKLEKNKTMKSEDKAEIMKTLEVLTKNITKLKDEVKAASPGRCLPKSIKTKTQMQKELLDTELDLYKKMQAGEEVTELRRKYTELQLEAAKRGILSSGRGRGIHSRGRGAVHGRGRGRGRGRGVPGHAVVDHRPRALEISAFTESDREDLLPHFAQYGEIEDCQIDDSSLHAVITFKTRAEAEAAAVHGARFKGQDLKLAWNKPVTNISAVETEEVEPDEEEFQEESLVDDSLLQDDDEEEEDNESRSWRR
inactive: [1] 0.122 | [2] -0.088 | [3] 0.033 | [4] 0.116 | [5] -0.184 | [6] 0.143 | [7] 0.09 | [8] -0.014 | [9] 0.097 | [10] 0.079 | [11] -0.207 | [12] -0.299 | [13] 0.151 | [14] 0.098 | [15] -0.061 | [16] -0.069 | [17] 0.072 | [18] 0.094 | [19] -0.011 | [20] -0.177

SFXN5 (UniProt Q8TD22)
Chain of UniProt Q8TD22 (Q8TD22 whole entry, looked up): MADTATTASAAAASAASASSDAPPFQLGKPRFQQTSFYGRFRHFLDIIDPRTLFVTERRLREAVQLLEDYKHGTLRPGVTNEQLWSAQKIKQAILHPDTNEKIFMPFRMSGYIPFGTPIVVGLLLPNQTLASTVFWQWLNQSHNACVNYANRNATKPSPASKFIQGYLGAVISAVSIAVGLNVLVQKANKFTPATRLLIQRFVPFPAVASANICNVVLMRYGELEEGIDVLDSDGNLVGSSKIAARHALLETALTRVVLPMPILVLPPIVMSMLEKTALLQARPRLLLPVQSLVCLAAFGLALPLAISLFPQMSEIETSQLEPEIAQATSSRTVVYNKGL
inactive: [1] -0.013 | [2] 0 | [3] 0.049 | [4] 0.024 | [5] -0.026 | [6] 0.135 | [7] 0.012 | [8] 0.012 | [9] 0.124 | [10] 0.057 | [11] 0.048 | [12] -0.034 | [13] 0.022 | [14] -0.009 | [15] -0.012 | [16] -0.039 | [17] 0.006 | [18] 0.007 | [19] -0.209 | [20] 0.063

SH3GL1 (UniProt Q99961)
Chain of UniProt Q99961 (Q99961 whole entry, looked up): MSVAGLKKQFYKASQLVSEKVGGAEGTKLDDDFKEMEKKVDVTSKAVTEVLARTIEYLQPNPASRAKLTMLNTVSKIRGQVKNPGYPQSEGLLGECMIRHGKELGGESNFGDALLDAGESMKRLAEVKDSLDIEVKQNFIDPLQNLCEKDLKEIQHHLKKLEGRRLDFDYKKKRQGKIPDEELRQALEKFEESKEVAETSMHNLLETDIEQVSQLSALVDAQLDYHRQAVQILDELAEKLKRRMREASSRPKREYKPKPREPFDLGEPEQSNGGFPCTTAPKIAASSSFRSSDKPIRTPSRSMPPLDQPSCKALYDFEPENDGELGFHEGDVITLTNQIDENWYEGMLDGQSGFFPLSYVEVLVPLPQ
active: [12] -0.459
inactive: [1] 0.022 | [2] -0.077 | [3] 0.06 | [4] 0.021 | [5] 0.141 | [6] 0.1 | [7] 0.1 | [8] 0.037 | [9] 0.024 | [10] 0.084 | [11] -0.137 | [13] 0.082 | [14] 0.008 | [15] -0.077 | [16] -0.028 | [17] 0.091 | [18] 0.062 | [19] -0.006 | [20] -0.196

SHCBP1 (UniProt Q8NEM2)
Chain of UniProt Q8NEM2 (Q8NEM2 whole entry, looked up): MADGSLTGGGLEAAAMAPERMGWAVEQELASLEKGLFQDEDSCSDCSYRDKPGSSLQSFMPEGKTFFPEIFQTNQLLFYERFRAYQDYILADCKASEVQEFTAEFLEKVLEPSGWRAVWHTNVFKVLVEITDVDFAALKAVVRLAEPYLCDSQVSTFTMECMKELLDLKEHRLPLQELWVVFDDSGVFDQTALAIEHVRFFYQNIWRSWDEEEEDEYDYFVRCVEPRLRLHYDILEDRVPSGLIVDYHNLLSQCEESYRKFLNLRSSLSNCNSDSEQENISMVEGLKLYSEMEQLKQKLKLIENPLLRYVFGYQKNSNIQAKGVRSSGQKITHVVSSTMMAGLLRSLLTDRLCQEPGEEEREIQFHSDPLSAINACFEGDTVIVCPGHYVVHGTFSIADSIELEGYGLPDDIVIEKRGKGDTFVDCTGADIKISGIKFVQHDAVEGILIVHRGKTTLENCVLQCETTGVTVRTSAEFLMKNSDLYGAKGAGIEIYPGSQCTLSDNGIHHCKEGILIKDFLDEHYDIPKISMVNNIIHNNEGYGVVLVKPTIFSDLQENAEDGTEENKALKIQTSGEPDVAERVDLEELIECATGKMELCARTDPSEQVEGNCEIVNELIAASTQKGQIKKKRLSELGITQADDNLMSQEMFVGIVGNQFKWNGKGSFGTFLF
inactive: [1] 0 | [2] -0.032 | [3] 0 | [4] 0.07 | [5] 0.047 | [6] 0.102 | [7] 0.027 | [8] -0.014 | [9] 0.018 | [10] 0.117 | [11] -0.013 | [12] -0.052 | [13] 0.102 | [14] -0.008 | [15] -0.084 | [16] 0.117 | [17] 0.111 | [18] -0.028 | [19] 0.056 | [20] -0.139

RNPEP (UniProt Q9H4A4)
Chain of UniProt Q9H4A4 (Q9H4A4 whole entry, looked up): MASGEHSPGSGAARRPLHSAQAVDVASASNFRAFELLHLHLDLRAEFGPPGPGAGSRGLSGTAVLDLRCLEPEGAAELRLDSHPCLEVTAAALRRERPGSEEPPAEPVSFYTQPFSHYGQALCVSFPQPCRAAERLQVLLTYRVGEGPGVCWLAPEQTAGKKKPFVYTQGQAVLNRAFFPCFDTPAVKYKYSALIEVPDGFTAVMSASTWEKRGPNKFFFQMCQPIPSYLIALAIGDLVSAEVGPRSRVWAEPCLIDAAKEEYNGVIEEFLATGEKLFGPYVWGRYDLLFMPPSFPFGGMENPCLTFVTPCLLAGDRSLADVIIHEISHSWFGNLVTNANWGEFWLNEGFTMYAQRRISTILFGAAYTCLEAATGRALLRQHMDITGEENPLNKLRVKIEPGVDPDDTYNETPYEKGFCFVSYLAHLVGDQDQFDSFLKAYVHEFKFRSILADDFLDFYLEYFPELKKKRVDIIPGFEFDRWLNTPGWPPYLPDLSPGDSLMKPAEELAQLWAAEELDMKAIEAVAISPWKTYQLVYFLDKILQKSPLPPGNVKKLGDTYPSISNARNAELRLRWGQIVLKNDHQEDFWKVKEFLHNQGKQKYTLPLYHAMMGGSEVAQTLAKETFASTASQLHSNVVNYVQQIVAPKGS
active: [12] -0.303
inactive: [1] 0.032 | [2] -0.024 | [3] 0.002 | [4] 0.023 | [5] -0.023 | [6] 0.058 | [7] 0.052 | [8] -0.013 | [9] -0.112 | [10] 0.036 | [11] 0.015 | [13] 0.078 | [14] 0.042 | [15] -0.074 | [16] -0.09 | [17] 0.034 | [18] 0.077 | [19] -0.036 | [20] -0.119

RPS19 (UniProt P39019)
inactive: [1] 0.008 | [2] 0.007 | [3] -0.054 | [4] -0.009 | [5] 0.121 | [6] -0.07 | [7] -0.066 | [8] -0.039 | [9] 0.013 | [10] -0.083 | [11] 0.147 | [12] 0.319 | [13] 0.008 | [14] -0.115 | [15] 0.041 | [16] 0.091 | [17] -0.073 | [18] -0.063 | [19] 0.147 | [20] 0.121

RRAGC (UniProt Q9HB90)
Chain of UniProt Q9HB90 (Q9HB90 whole entry, looked up): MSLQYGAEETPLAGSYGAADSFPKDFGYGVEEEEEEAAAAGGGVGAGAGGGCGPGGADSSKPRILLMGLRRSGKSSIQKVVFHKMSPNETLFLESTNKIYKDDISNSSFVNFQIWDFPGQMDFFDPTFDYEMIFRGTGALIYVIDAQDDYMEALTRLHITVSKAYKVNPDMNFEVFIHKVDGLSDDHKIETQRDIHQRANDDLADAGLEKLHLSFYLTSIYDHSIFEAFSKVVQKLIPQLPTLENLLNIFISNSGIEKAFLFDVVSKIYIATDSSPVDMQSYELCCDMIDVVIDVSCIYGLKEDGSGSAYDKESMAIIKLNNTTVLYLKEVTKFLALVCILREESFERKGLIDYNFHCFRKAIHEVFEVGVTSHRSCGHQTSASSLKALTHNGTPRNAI
inactive: [1] 0.005 | [2] 0.003 | [3] 0.017 | [4] 0.008 | [5] -0.07 | [6] -0.027 | [7] 0.047 | [8] -0.048 | [9] 0.052 | [10] -0.011 | [11] -0.009 | [12] -0.003 | [13] -0.051 | [14] -0.045 | [15] 0.041 | [16] 0 | [17] -0.024 | [18] 0.05 | [19] -0.067 | [20] -0.177

RPL38 (UniProt P63173)
inactive: [1] 0.032 | [2] 0.017 | [3] -0.038 | [4] -0.045 | [5] 0.075 | [6] -0.003 | [7] 0.006 | [8] 0.069 | [9] -0.054 | [10] -0.025 | [11] 0.076 | [12] 0.187 | [13] 0.033 | [14] -0.062 | [15] -0.022 | [16] -0.03 | [17] -0.02 | [18] -0.012 | [19] -0.004 | [20] 0.052
